# Tests used:
# Assay in all cases: PBM binding z-score (relative to random genomic background probes); higher = stronger binding; sequences stand for … in GC…GCGATTGACAGCGTAGAATGAAGG
# [1] = test system: RARb homodimer (NR concentration 270 nM)
# Procedure, shortened: (§1)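 Antibodies against each partner of ligand-free nuclear receptor dimers (one per run) detected binding on custom Agilent 4×180K protein-binding microarrays after 1 h incubation. The double-stranded probes had 34-nt variable regions carrying direct-repeat seeds, single-nucleotide variants, half-site ablations and random human genomic background sequences. Binding z-scores, from regression-normalized fluorescence, use the random background probes as reference.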
# [2] = test system: RARg:RXRa (NR concentration 270 nM, RXRa partner concentration 90 nM)
# Procedure, shortened: as §1
# [3] = test system: RARg homodimer (NR concentration 270 nM)
# Procedure, shortened: as §1
# [4] = test system: RXRa DBDmut IVT, anti-RXR (DBD mutation: RXRa K156A/R161A, NR concentration 90 nM)
# Procedure, shortened: as §1
# [5] = test system: RXRa homodimer (NR concentration 180 nM)
# Procedure, shortened: as §1
# [6] = test system: THRa:RXRa (NR concentration 90 nM, RXRa partner concentration 90 nM)
# Procedure, shortened: as §1
# [7] = test system: THRa homodimer (NR concentration 90 nM)
# Procedure, shortened: as §1
# [8] = test system: VDR:RXRa (NR concentration 270 nM, RXRa partner concentration 90 nM)
# Procedure, shortened: as §1
# [9] = test system: VDR homodimer (NR concentration 270 nM)
# Procedure, shortened: as §1
Sequence,PBM binding z-score [1],PBM binding z-score [2],PBM binding z-score [3],PBM binding z-score [4],PBM binding z-score [5],PBM binding z-score [6],PBM binding z-score [7],PBM binding z-score [8],PBM binding z-score [9]
GGAACGGGGGCAAAGTTGATAGCATCTGTCGACG,2.04,3.72,2.45,3.44,3.61,2.65,0.962,3.25,3.49
TCTTGTAGATAAAGCAGGTTAAGAAAGCCTGAGT,0.29,0.138,0.0703,0.785,0.499,0.47,-0.334,0.751,0.374
GTAGACAGGTGAAACGCAGGTAACTCAGGGTGGC,0.348,0.896,0.286,-0.661,0.743,1.43,-0.349,-0.214,-0.271
TCGAGTAGGTTAGGCGGGGCATTCAGCCAACATA,0.241,0.2,-0.0839,-0.0244,0.0673,0.994,-0.341,1.43,0.0165
TCTAGTTGGTCAAAGGTCACAAACTCGAAATGCG,4.92,6.76,6.07,1.79,7.88,3.84,1.73,5.17,2.43
ATCTCTGGGTAAAGTTCAGTGAAAGATCGATAGA,2.68,2.19,2.4,1.43,1.57,1.11,0.412,1.64,1.62
CCAGACAGGTGATAGGTAACTCAGTCTGGTACGC,0.0377,0.156,0.068,-0.237,0.368,-0.116,-0.179,-0.0769,-0.505
TAGACTAGGTCATGGGCCAGTATACCACGCGAAC,2.68,3.79,4.47,-0.0129,2.96,2.73,0.989,1.76,0.435
ACTATTAGTTGAGACGAGGGCAACCAATAGGTTG,1.29,0.956,0.987,0.665,0.753,2.89,0.217,0.987,0.676
TCTCGTAGATCAAAGGTTAAGAAAGCCGAAGCCT,1.36,1.65,0.587,0.764,2.94,1.14,-0.441,1.24,0.265
CCTTACGGGTCACGAGGTAATAGCACGACGAGCG,3.32,5.87,5.34,1.67,6.56,3.52,0.849,4.18,0.979
AGAATGAGGTTACCAAAGATCAAGGAAACGCTTG,0.992,2.37,1.88,1.13,2.85,3.03,0.74,1.81,0.375
ATCGAAAGGTCGACTAGGTGAGTATACACCGTTT,2.66,4.11,3.91,0.992,4.12,2.86,0.0406,3.25,1.09
ACTATTAGTTGAGACGAGCGCAACCGATAGGTTG,-0.567,-0.546,0.138,-0.188,-0.211,-0.381,-0.708,-0.385,-0.0904
CAAACTAGGTCACCGGACGGTCAAAGTCCGCATG,4.41,6.71,6.04,1.41,4.05,3.5,1.73,3.59,1.1
TCTGGTAGGTCAACGATGGTCAGCTAATCTGCTA,3.75,4.31,4.78,1.26,3.49,2.98,0.7,2.2,0.622

# Reference: the supplement of paper PMC6555819
